From PubChem BioAssay
Lassa entry inh: qHTS for Inhibitors of binding or entry into cells for Lassa Virus. Lassa virus pseudotype entry inhibition, cell reporter. Potency, µM (series often up to 37.9 µM), hits mostly inhibitors. hit rate 1.2% among 300,000; calls by dose curve; tested in HEK293 cells; also: nearly all actives have a fitted effect of over 50% in size
Marburg entry inh: qHTS for inhibitors of binding or entry into cells for Marburg Virus. Marburg virus pseudotyped entry inhibition, cell reporter. Potency, µM (top dose mostly 37.8 µM), most hits filed as inhibitors. hit rate 1.8% among 300,000. AID 540276, 2011; calls by dose curve; tested in HEK293 cells
FMDV antiviral: High Throughput Screening for Foot and Mouth Disease Virus Antivirals; Potency, µM (titrated, usually from 57.9 µM), hits mostly inhibitors; FMDV antiviral cell-based qHTS; hit rate 1.2% among 410,000; calls by dose curve; tested in HEK293T cells; also: read-out not given here; nearly all actives have a fitted effect of over 45% in size
Vaccinia Venus: qHTS for Stage-Specific Inhibitors of Vaccinia Orthopoxvirus: Venus Reporter Primary qHTS; AID 720580, 2013; Potency, µM (series often up to 36.5 µM), most hits filed as inhibitors; Vaccinia virus Venus reporter expression, fluorescence; hit rate 0.46% among 330,000; calls by dose curve; tested in A549 cells; also: nearly all actives have a fitted effect of over 30% in size
Vaccinia mCherry: qHTS for Stage-Specific Inhibitors of Vaccinia Orthopoxvirus: mCherry Reporter Primary qHTS; Vaccinia virus mCherry reporter infection, fluorescence; Potency, µM (highest dose often 36.5 µM), usual class: inhibitors; hit rate 0.63% among 310,000; AID 720579, 2013; calls by dose curve; tested in A549 cells; also: nearly all actives have a fitted effect of over 35% in size
HCMV inh: qHTS Assay for inhibitors of the human cytomegalovirus (HCMV); HFF cells, HCMV-luciferase reporter, 72 h; stronger effect = lower value; AID 1259415, 2018; hit rate 4.5% among 410,000; activity change, negative = inhibition, % at 57.5 µM; in the data active = activity change below about -60%; inconclusive = no clear call, values can overlap the other calls; inactive = above about -39%
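Two compound doses tested in HFFs infected with HCMV-luciferase, MOI 1 PFU/cell, 72 h at 37C. Lysate luminescence read with OneGlo; data normalized against buffer-only and 10uM Salinomycin inhibitor controls.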
Each line names hits and unclear results; the compound was inactive in the other large screens. Most compounds without a hit are left out; they make up all but 6.5% or so of the library.

O=C(Cc1ccc(N2CCNC2=O)cc1)N1CCCC(Nc2cccc(F)c2)C1 (configuration not stated)	none (no result: Lassa entry inh, Marburg entry inh, Vaccinia Venus, Vaccinia mCherry)
Clc1ccccc1-c1ccc2ncnc(NCCN3CCOCC3)c2c1	none (no result: Lassa entry inh, Marburg entry inh, Vaccinia Venus, Vaccinia mCherry, HCMV inh)
CN(C)CC(C)(O)c1ccc2c(c1)CN(Cc1cn(C)c3ccccc13)CCO2 (configuration not stated)	none (no result: Lassa entry inh, Marburg entry inh, HCMV inh)
Cc1ccc(NC(=O)C2CCCN(S(=O)(=O)c3ccc4c(c3)CCCC(=O)N4)C2)cc1N(C)C (configuration not stated)	FMDV antiviral inconclusive (no result: Marburg entry inh)
O=C(Nc1ccccc1)c1nnsc1S(=O)c1ccc(Cl)cc1 (configuration not stated)	Lassa entry inh inconclusive, Marburg entry inh inconclusive, Vaccinia Venus inconclusive, HCMV inh -104 (no result: Vaccinia mCherry)
CCCc1c(-c2ccc(Cl)cc2)ncn1CCc1ccccc1OC	FMDV antiviral 28.2µM, HCMV inh -61.1 (no result: Lassa entry inh, Marburg entry inh)
Cc1ccn2cc(-c3cccc([N+](=O)[O-])c3)nc2c1	Lassa entry inh 4.47µM, Marburg entry inh inconclusive
O=S(=O)(N1CC[C@@]23C1=CC=C[C@@H]2N(S(=O)(=O)C(F)(F)F)c1ccccc13)C(F)(F)F	none (no result: Lassa entry inh, Marburg entry inh, FMDV antiviral, Vaccinia Venus, Vaccinia mCherry)
COc1ccc(-c2noc(-c3ccc(N4CCN(C)CC4)c([N+](=O)[O-])c3)n2)cc1OC	HCMV inh -105
CN1CC=C2C(C#N)=C(N)C(C#N)(C#N)[C@H](c3ccncc3)[C@H]2C1	none (no result: Lassa entry inh, FMDV antiviral, Vaccinia Venus, Vaccinia mCherry, HCMV inh)
CCOC(=O)c1c(C)[nH]c(C(=O)N/N=C\c2ccccc2O)c1C	Lassa entry inh 8.9µM, Marburg entry inh inconclusive, Vaccinia Venus inconclusive, Vaccinia mCherry inconclusive, HCMV inh -100
COc1ccc(NCc2ccc3c(c2)OCO3)cc1Cl	Vaccinia mCherry 11µM, HCMV inh inconclusive (no result: FMDV antiviral)
Cc1cccc(C(=O)NC(C)C(c2cccs2)N2CCOCC2)c1 (configuration not stated)	Marburg entry inh inconclusive
O=C(NCC1CCCO1)c1cc2ccccc2cc1O (configuration not stated)	Lassa entry inh inconclusive
CC(C)(C)c1nn(-c2ccccc2)c2[nH]c(=O)c(CNc3ccc4c(c3)OCCO4)cc12	HCMV inh -62 (no result: FMDV antiviral)
O=C(CN(c1cccc(C(F)(F)F)c1)S(=O)(=O)c1ccccc1)Nc1cccc(Cl)c1	FMDV antiviral inconclusive, Vaccinia Venus inconclusive, Vaccinia mCherry inconclusive, HCMV inh -66 (no result: Marburg entry inh)
C=CCn1c(C)cc(C(=O)Cn2c(C(C)O)nc3ccccc32)c1C (configuration not stated)	FMDV antiviral inconclusive, HCMV inh -66
COC(=O)c1ccc(NC(=O)CSc2nc3ccc(N4C(=O)C5C6C=CC(C6)C5C4=O)cc3s2)cc1 (configuration not stated)	Lassa entry inh inconclusive, Marburg entry inh inconclusive, FMDV antiviral 14µM, Vaccinia Venus 7.1µM, Vaccinia mCherry inconclusive, HCMV inh -64
COc1ccc(C(=O)Oc2ccc(N(C)S(=O)(=O)c3ccccc3)cc2)cc1[N+](=O)[O-]	HCMV inh -99
O=c1c(S(=O)(=O)c2cccc(Cl)c2)cn(Cc2ccccc2)c2cc(N3CCCCC3)c(F)cc12	Lassa entry inh inconclusive, HCMV inh -65 (no result: Marburg entry inh)
S=C(NCCc1ccccc1)NC1CC1	none
O=c1[nH]c(=O)n(C2CC(O)C(CO)O2)cc1C(F)(F)F (configuration not stated)	Vaccinia mCherry 2µM (no result: Lassa entry inh, Marburg entry inh, HCMV inh)
N#CC1=C2N=C(N)c3ccccc3N2C2=C(C(=O)CCC2)C1c1cccc(Cl)c1 (configuration not stated)	Lassa entry inh inconclusive, Marburg entry inh inconclusive, HCMV inh -70 (no result: Vaccinia Venus, Vaccinia mCherry)
CCOc1ccccc1C(=O)Oc1c(S(=O)(=O)c2ccc(C)cc2)c(C)nn1-c1ccccc1	Lassa entry inh inconclusive, Vaccinia Venus inconclusive, Vaccinia mCherry inconclusive
COc1ccc(C(Nc2ccccn2)c2ccc3ccc(C)nc3c2O)cc1C (configuration not stated)	Lassa entry inh inconclusive, Marburg entry inh inconclusive
Nc1nsc2ccccc12	Lassa entry inh inconclusive, Marburg entry inh inconclusive, Vaccinia Venus inconclusive, Vaccinia mCherry inconclusive, HCMV inh -72 (no result: FMDV antiviral)
O=C(c1ccc2c(c1)N(Cc1ccc(Cl)cc1)C(=O)c1ccccc1S2=O)N1CCC(Cc2ccccc2)CC1 (configuration not stated)	Lassa entry inh inconclusive, Marburg entry inh inconclusive, Vaccinia mCherry inconclusive, HCMV inh inconclusive
CN(C)c1ccc(N/C(=N\S(=O)(=O)c2cccs2)c2ccccc2)cc1	HCMV inh -67.9 (no result: Lassa entry inh, Vaccinia Venus, Vaccinia mCherry)
Cc1nn(C(=O)c2ccc(Br)cc2)c(C)c1S(=O)(=O)N1CCOCC1	none (no result: Marburg entry inh)
O=C(CSc1ncc(-c2ccccc2)[nH]1)Nc1cccc(Br)c1	HCMV inh -66
Cc1ccccc1NC(=O)c1ccc(F)c(S(=O)(=O)N(C)C2CCCCC2)c1	Lassa entry inh inconclusive, FMDV antiviral inconclusive, HCMV inh -94 (no result: Marburg entry inh)
CCc1ccccc1NC(=O)Nc1cc(C(=O)NCc2ccc(OC)cc2)ccc1N1CCCC1	Vaccinia Venus inconclusive, Vaccinia mCherry inconclusive (no result: Marburg entry inh)
Cc1ccc(C(c2sc3nc(-c4ccco4)nn3c2O)N2CCC3(CC2)OCCO3)cc1 (configuration not stated)	none (no result: Marburg entry inh)
O=C(CCS(=O)(=O)c1ccccc1)Nc1nnc(-c2ccco2)o1	Vaccinia Venus inconclusive, Vaccinia mCherry 11µM
OC1(c2ccc(Cl)cc2)CCN(Cc2c[nH]c3ccccc23)CC1	Lassa entry inh inconclusive, Marburg entry inh 2.82µM, HCMV inh inconclusive
CCOc1ccccc1NC(=O)CSc1nnc(CC)c(CC)n1	Lassa entry inh inconclusive (no result: Marburg entry inh)
O=C(C1CCN(CC2CC=CCC2)CC1)N(CCc1ccccc1)Cc1ccccc1 (configuration not stated)	Lassa entry inh inconclusive, Marburg entry inh inconclusive
CCCCc1ccc(C(=O)COC(=O)c2ccc3nc(C)c(C)nc3c2)cc1	none (no result: Lassa entry inh, Marburg entry inh, FMDV antiviral, HCMV inh)
O=C(CSc1cnc2ccccc2n1)c1ccc(F)cc1	Lassa entry inh 5.8µM, Marburg entry inh inconclusive (no result: Vaccinia Venus, Vaccinia mCherry)
Cc1ncc(CN2CCC(C(=O)Nc3ccc(-n4cccn4)cc3)CC2)s1	none
O=C1c2oc3ccccc3c(=O)c2C(c2ccc(O)cc2)N1Cc1ccc2c(c1)OCO2 (configuration not stated)	none (no result: Marburg entry inh)
CCCCCC1CC1C(=O)N/N=C/c1ccc(N(C)C)cc1 (configuration not stated)	Lassa entry inh 0.46µM (no result: Vaccinia Venus, Vaccinia mCherry)
O=C(/C=C/c1ccccc1)CCN1CCOCC1	Lassa entry inh inconclusive, Marburg entry inh inconclusive, FMDV antiviral inconclusive, Vaccinia Venus inconclusive, Vaccinia mCherry 10µM
COc1ccc(NC(=O)Cn2c(=O)n(-c3ccc(OC)cc3)c(=O)c3ccc(C(=O)NCc4ccc(C)cc4)cc32)cc1	none
COc1cc(/C=N/N2C(=O)C3C4c5ccccc5C(c5ccccc54)C3C2=O)ccc1O (configuration not stated)	Lassa entry inh 12.6µM, Marburg entry inh inconclusive
COCCn1c(C)cc(C(=O)CSc2nc3ccccc3o2)c1C	Lassa entry inh inconclusive, Marburg entry inh inconclusive (no result: Vaccinia Venus, Vaccinia mCherry)
CCN(CC)S(=O)(=O)c1cc(NC(=O)Cc2ccsc2)ccc1C	Lassa entry inh 0.461µM, Vaccinia Venus inconclusive, Vaccinia mCherry inconclusive
COc1ccc(/C=N/NC(=O)c2cccc([N+](=O)[O-])c2)cc1O	Marburg entry inh inconclusive
Cc1cccc(NC(c2cccc(Cl)c2)c2ccc3cccnc3c2O)n1 (configuration not stated)	Lassa entry inh 10µM, Marburg entry inh inconclusive, Vaccinia Venus inconclusive, Vaccinia mCherry inconclusive, HCMV inh -98
COc1ccc(NC(=O)c2cc(C)nc3c2c(C)nn3-c2cccc(Cl)c2C)c(OC)c1	Lassa entry inh inconclusive (no result: Marburg entry inh)
COc1c(O)cc2oc3cc(O)c(CC=C(C)C)c(O)c3c(=O)c2c1CC=C(C)C	Vaccinia mCherry inconclusive (no result: Lassa entry inh, Marburg entry inh, HCMV inh)
